Assay outcomes (PubChem BioAssay)
Most compounds without a hit are left out; they make up all but 5.7% or so of the library.
GLP-1R inv ag: inverse agonists of human GLP-1 receptor | HEK293 GLP-1R CRE-luciferase, luminescence, 24 h; GLP-1R form is constitutively active | Potency, µM (doses to about 38.3 µM), for the others: at the top dose activity change, negative = inhibition, actives largely listed as inhibitors | hit rate 1.6% among 410,000 | AID 624417; also: potency is read from the fitted curve at half-maximal effect; % is scaled to controls: 0 for no effect and ±100 for the full control effect; nearly all actives have a fitted effect of over 55% in size
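qHTS in 1536-well format: reporter HEK293 cells expressing constitutive GLP-1R activity in DMEM + 10% Nu serum, 24 hr with compounds at 37 deg C, luminescence read after 12 min with detection reagent.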
DRD3 agonist: activates the human D3 dopamine receptor. P35462. max activation, %. hit rate 0.58% among 410,000. AID 652048. D3R DiscoveRx beta-arrestin cells, luminescence, 90 min; in the data active = max activation above about 30%; also: 0% is about no effect
Target sequence (P35462 whole entry, looked up): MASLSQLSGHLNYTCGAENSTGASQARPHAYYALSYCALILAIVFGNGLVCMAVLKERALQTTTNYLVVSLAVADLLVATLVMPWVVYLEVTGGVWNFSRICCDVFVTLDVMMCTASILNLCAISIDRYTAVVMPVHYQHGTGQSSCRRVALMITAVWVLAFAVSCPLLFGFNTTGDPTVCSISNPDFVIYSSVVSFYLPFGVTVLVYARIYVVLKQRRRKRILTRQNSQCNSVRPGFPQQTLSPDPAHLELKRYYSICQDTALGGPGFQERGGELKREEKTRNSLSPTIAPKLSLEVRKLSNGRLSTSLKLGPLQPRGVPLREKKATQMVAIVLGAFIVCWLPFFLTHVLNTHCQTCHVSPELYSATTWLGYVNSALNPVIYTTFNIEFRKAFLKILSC
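Cells at 1500/well, incubated overnight, then treated with pinned compounds (dopamine as control) for 90 min at 37 degrees C. DiscoveRx reagent added for 30 - 60 minutes at room temperature; luminescence read.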
GLP1R cytotox: cytotoxicity in counter-screen for GLP-1R inverse agonists; HEK293 cAMP-luciferase reporter cells, luminescence, 24 h; Potency, µM (doses to about 38.3 µM), inactives show top-dose activity change, negative = inhibition, usual class: inhibitors; hit rate 0.13% among 410,000;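 also: loss of luciferase light is scored as toxicity; potency is read from the fitted curve at half-maximal effect; % is scaled to controls: 0 for no effect and ±100 for the full control effect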
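To flag toxic compounds, the library was rerun on cells for 24 hr at 37 deg C and 5% CO2. Viability-linked luminescence was captured 12 min after adding luciferase detection reagent.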
D3 antag: D3 dopamine receptor (human) antagonism. hit rate 2.5% among 360,000. P35462. max response, negative = inhibition, %. D3R cells, DiscoveRx beta-arrestin luminescence, antagonist mode; active compounds read low; in the data active = max response below about -50%; inconclusive = no clear call, values can overlap the other calls; also: % is scaled to controls: 0 for no effect and ±100 for the full control effect
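Cells plated overnight at 1500 cells/well, then exposed to library compounds with dopamine controls for 90 minutes at 37 degrees C. DiscoveRx reagent added for 30–60 minutes at room temperature; luminescence read, quantitative HTS format.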
GLP-1R agonist: GLP-1 receptor (human) agonism | P43220 | HEK293 GLP-1R CRE-luciferase, luminescence, 4-6 h; cells express a hypersensitive GLP-1R form | Potency, µM (series often up to 45.6 µM), inactives show at the highest dose activation, hits mostly activators | hit rate 0.007% among 380,000 | AID 624172; also: potency is read from the fitted curve at half-maximal effect; % of control where 0% means no effect
ClpP mod: qHTS Assay for Activators of ClpP; purified B. subtilis ClpP, FRET peptide cleavage, 20 min; Potency, µM (highest dose often 57.5 µM), for inactives: top-dose activity change, negative = active; hit rate 1.9% among 340,000; active = well fitted falling curve with a large enough effect; inconclusive = small, poorly fitted or top-dose-only effect; inactive = no such curve, though single readings can be large or run the other way; also: potency is read from the fitted curve at half-maximal effect; the source files actives as falling curves though it sought activators and does not explain the sign; nearly all actives have a fitted effect of over 65% in size
Target sequence (P80244 whole entry, looked up): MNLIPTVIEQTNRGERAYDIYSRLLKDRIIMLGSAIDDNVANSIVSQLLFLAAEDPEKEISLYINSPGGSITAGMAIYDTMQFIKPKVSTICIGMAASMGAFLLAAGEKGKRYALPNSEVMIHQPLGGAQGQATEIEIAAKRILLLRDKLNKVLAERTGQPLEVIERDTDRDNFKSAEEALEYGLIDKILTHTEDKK
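Buffer: 100 mM Tris/HCl pH8, 100 mM KCl, 0.05% low protease BSA, 2.5% glycerol, 0.01% Tween-20. ClpP 10 microg/mL final; 20 min RT; delta FRET normalized to ADEP and DMSO controls.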
Starred values were filed as active, the others as inactive; ? = inconclusive; / = not tested or not shown. Unless noted, calls follow the shape of the dose curve; as a rule, active = well fitted curve in the direction sought with a large enough effect; inconclusive = small, poorly fitted or top-dose-only effect, or another doubt; inactive = no such curve, though single readings can be large; an effect the other way counts as inactive or inconclusive.

SMILES | GLP-1R inv ag | DRD3 agonist | GLP1R cytotox | D3 antag | GLP-1R agonist | ClpP mod
CC1=C(C(=O)N2CCCCCC2)CC(CC(=O)NCCN2CCOCC2)C(=O)N1Cc1ccc(F)cc1 (configuration not stated) | 8.2% | -11.3 | 4.5% | 0.0 | 2.7% | 0.3%
CSc1ccc(OC2(C)CCN(Cc3cc4ccccc4o3)C2)cc1 (configuration not stated) | -21.3% | -4.7 | -3.9% | -74.1* | 9.3% | -2.8%
Cc1cc(Cl)ccc1NC(=S)NC1CCCC1 | ? | -5.4 | ? | 11.6 | 20.3% | 1.0%
Clc1ccc(CNC2CCN(Cc3ccccc3)CC2)cc1 | -42.0% | -21.0 | -9.8% | -16.7 | 2.6% | /
COc1ccc([C@H]2N[C@]3(CCCN(CC4CCCCC4)C3=O)[C@H]3C(=O)N(Cc4ccccc4)C(=O)[C@@H]23)cc1 | -33.5% | -0.2 | -5.1% | 3.5 | -0.8% | -1.7%
COc1ccccc1NS(=O)(=O)c1cccc(C(=O)NCC(c2ccco2)N(C)C)c1 (configuration not stated) | -7.3% | -34.6 | 6.1% | -68.3* | -3.7% | -7.7%
Cc1ccc(CCNC(=O)c2c(C)nn(-c3ccc(F)cc3)c2-n2cccc2)cc1 | 6.31µM* | 7.6 | -23.2% | / | 24.5% | 1.0%
C=CCn1c(=NC(=O)c2ccco2)sc2cc(C(=O)OCC)ccc21 | 12.5% | 1.9 | -8.1% | 11.2 | 8.5% | 22.4µM*
CCN(CCCc1ccccc1)CCCc1ccccc1 | ? | -83.8 | 6.6% | -96.3* | -4.9% | -3.6%
Cc1ccc(CNC(=S)NC2CCC(C(C)(C)C)CC2)cc1 (configuration not stated) | ? | 2.3 | -13.5% | -2.6 | 9.2% | -3.3%
COC(=O)C(Cc1c[nH]c2ccccc12)NC(=O)c1ccccc1Br (configuration not stated) | 8.9% | 2.2 | -0.1% | -3.2 | 12.9% | -3.0%
C=CC1=C2C=C(C3CC3)N(CCCN(CC)CC)C=C2C(=O)C(C)(OC(=O)c2ccco2)C1=O (configuration not stated) | 9.2% | 46.2* | -11.3% | -13.0 | 6.5% | -1.2%
Cc1cc(C)c(S(=O)(=O)ON2C(=O)c3ccccc3C2=O)cc1C | 4.7% | -6.1 | ? | ? | -2.2% | 8.91µM*
C#CC(=O)N(c1ccc(OC)c(OC)c1)C(C(=O)NC1CCCC1)c1cccs1 (configuration not stated) | ? | -4.8 | ? | -72.3* | -34.9% | -19.9%
Cc1ccccc1C(=O)c1cccn1CC(=O)NCCCN1CCCCC1 | 5.0% | -15.3 | -5.1% | -21.4 | -1.3% | -0.2%
COc1cccc(C2C(C(=O)Nc3ccccc3OC)=C(C)Nc3nc(-c4ccco4)nn32)c1 (configuration not stated) | -8.0% | 3.4 | 1.4% | / | / | -1.3%
Cc1ccccc1NC(=O)CSc1nc(=O)n(CCN2CCOCC2)c2c1CCC2 | -3.5% | -1.0 | -0.5% | / | / | -3.6%
CCCc1nc2ccccc2c(C(=O)OCC(=O)Nc2ccc(S(=O)(=O)N3CCOCC3)cc2)c1CC | ? | 31.6* | -26.6% | 35.5 | -10.5% | 0.2%
Cc1ccc(Cl)c(Cn2cnc3c(cnn3C(C)(C)C)c2=O)c1F | / | / | / | / | 23.1% | /
COc1ccc(CCNc2cc(C)nc3c(-c4ccccc4)cnn23)cc1OC | ? | 9.4 | 2.4% | 27.4 | 4.7% | 28.2µM*
O=C(NCCc1ccc(Cl)cc1)c1nc(-c2cccc(F)c2)n2c1CCCCC2 | ? | -11.2 | -1.2% | / | / | -11.4%
CC(CN1CCCC1)OC(=O)Cc1ccc(Cl)cc1 (configuration not stated) | -3.7% | -12.9 | -0.5% | -2.3 | -1.6% | -9.8%
CCCOc1ccc(N2C(=O)CC(N(Cc3ccc(OC)cc3)C(=S)Nc3ccccc3)C2=O)cc1 (configuration not stated) | ? | 3.2 | 4.4% | -22.4 | -3.3% | 2.6%
CC(=O)Nc1ccc(NC(=O)C2(C)Cc3c(-c4ccccc4)ccnc3O2)cc1 (configuration not stated) | 6.4% | -4.1 | -7.3% | -112.5* | -2.9% | 2.3%
CCCC(=O)Nc1sc(C(=O)OC)c(C)c1C(N)=O | 0.0% | -2.4 | 5.7% | -125.0* | 10.0% | -0.5%
SMILES | GLP-1R inv ag | DRD3 agonist | GLP1R cytotox | D3 antag | GLP-1R agonist | ClpP mod
CC(C)CNC(=O)C1(C)CCCN1C(=O)c1ccncc1 (configuration not stated) | 21.7% | 88.6* | 0.8% | 4.0 | 0.1% | 0.1%
Cn1sccc1=O | 2.7% | -16.7 | 3.3% | -71.0* | -2.7% | -6.0%
Cc1ccc(-c2cc(C(=O)NCc3ccccc3)c3c(-c4ccc(C)cc4)[nH]nc3n2)cc1 | 5.0% | 0.3 | -3.8% | / | / | 0.7%
C/C(=N/NC(=O)CN(c1ccccc1)S(=O)(=O)c1ccccc1)c1ccccc1O | ? | -20.6 | ? | -51.7* | -0.2% | 9.6%
Cc1ccc(F)cc1NC(=O)CCc1c(C)nn(-c2ccc(N3CCOCC3)nn2)c1C | -15.8% | -12.3 | -9.2% | / | / | -8.0%
O=C(Cc1cccs1)Nc1cccc(-c2nc3cc4ccccc4cc3[nH]2)c1 | 11.2µM* | 14.1 | -22.1% | 11.2 | -26.5% | 28.2µM*
CCN1CCN(c2ccc(NC(=O)COc3ccccc3Cl)cc2)CC1 | ? | 1.8 | 0.1% | -63.9* | 0.9% | 0.9%
CC(=O)N(C(C)=O)c1c(C#N)c(C)n(-c2ccccc2)c1C(=O)c1ccccc1 | 5.62µM* | 2.8 | -8.3% | 17.9 | -12.2% | 1.8%
O=[N+]([O-])c1c(Cl)cccc1-c1c[nH]cc1Cl | / | -4.0 | / | / | 17.9% | /
COc1cccc(/C=C(/C(=O)OCC(=O)NC2CCCC(C)C2C)c2ccccc2)c1 (configuration not stated) | 10µM* | 5.3 | -6.4% | 10.5 | 9.6% | 0.2%
CCc1cccc(NC(=O)COc2cc(=O)n(CC)c3ccccc23)c1 | 0.2% | -7.5 | 1.3% | / | / | -6.2%
COc1ccc(N(CC(=O)NCc2ccccc2)S(=O)(=O)c2c(C)noc2C)cc1 | 0.7% | 0.3 | 8.9% | 16.1 | 16.7% | -1.3%
CCn1nc(NC(=O)CC(C)C)c2cc3cccc(C)c3nc21 | -1.4% | 3.9 | 34.8% | 0.4 | 0.6% | /
CC(C)CNC(=O)C1(C)CCCN1Cc1ccc(OC(F)(F)F)cc1 (configuration not stated) | ? | 6.5 | 1.9% | 26.4 | 13.4% | 1.1%
CCn1c(-c2csc(-c3ccccc3)n2)n[nH]c1=S | ? | -3.8 | ? | -26.9 | -0.2% | -4.3%
COc1ccc(-n2nc3c(c2NC(=O)C24CC5CC(CC(C5)C2)C4)CS(=O)C3)cc1 (configuration not stated) | -2.2% | -3.5 | -1.7% | -55.7* | -0.8% | -1.7%
CCOc1ccc(-c2cc(C(=O)NCCOC)[nH]n2)c(C)c1 | 3.0% | -6.6 | 6.9% | 0.0 | 6.8% | -2.1%
Nc1ccc(Nc2ccncc2)cc1 | 18.3% | 3.1 | -3.9% | 5.2 | -2.6% | 1.1%
